We go through 40 sequences from the OligoGym collection.
Further: reference of the scale not given here.

One test has as its target GPAA1. Put plainly: pooled miR-30 sensor sort-seq; sequence = guide strand. To be noted: shRNA.
TTCTCCGACATGTAAGTGCGCT showed a sensor-assay potency score (higher = more potent) of -0.864.

In the case of TTCTGTTACCAGGAAGACGATA, the sensor-assay potency score (higher = more potent) was -1.01.

TTGAGGCGCAGCACTAGGCGGG yielded a sensor-assay potency score (higher = more potent) of -0.543.

In turn, TTCCGGGAGAAACTCTGCGTGT showed a sensor-assay potency score (higher = more potent) of -1.01.

Consider TAGCTCAGCACGCACAACGGCG, for which the sensor-assay potency score (higher = more potent) is -1.38.

On to TTGAGCTTGCGGAACATGCCCT, for which the sensor-assay potency score (higher = more potent) is -0.132.

For the sequence TAGCGCTGCCAGGAAGAGCTGC, the sensor-assay potency score (higher = more potent) is -1.02.

A further test has as its target GPATCH3. The test is described as above. To be noted: shRNA.
As for TATTTCTTCACCCTCTGCTGTA, the sensor-assay potency score (higher = more potent) is -0.595.

The sequence TAAGCCTCTGAGCTTGAGCCAA displayed a sensor-assay potency score (higher = more potent) of -0.945.

With TAAAACACCAGGCCAGAGCCAC, the sensor-assay potency score (higher = more potent) is -0.98.

Regarding TAAAATAGCTCCGTAAATGGGC, the sensor-assay potency score (higher = more potent) was -0.362.

TGTACACACAAGCTCTTCCTGC showed a sensor-assay potency score (higher = more potent) of -0.536.

TCTGTCATAGTACACACTCATG: the sensor-assay potency score (higher = more potent) is -1.69.

Turning to TTCCGTGACGTCGCACACCCAA, the sensor-assay potency score (higher = more potent) was -0.81.

For TTGAGCTCAATCTCCTCCTCAA, the sensor-assay potency score (higher = more potent) came out at 0.169.

TTAGGGCAGAGTTAGGAGCGGC had a sensor-assay potency score (higher = more potent) of -0.764.

TTAGAGACCAAAGACAAGCGGT registered a sensor-assay potency score (higher = more potent) of 0.0667.

A further test has as its target GPBAR1. The description is as above. To be noted: shRNA.
Turning to TGGGTGGTAGGCAATGCTGGGG, the sensor-assay potency score (higher = more potent) is -1.2.

CTGTGTAGCGCTGATCGCCCAG registered a sensor-assay potency score (higher = more potent) of -1.64.

As for TTCCACAGCCCTGGCAATGTGG, the sensor-assay potency score (higher = more potent) was -1.2.

TTGGGTGGTAGGCAATGCTGGG returned a sensor-assay potency score (higher = more potent) of -0.797.

Turning to AGGAGGGACAACAGTGTCCCAG, the sensor-assay potency score (higher = more potent) was -1.92.

With TGGTAGGCAATGCTGGGGCCGG, the sensor-assay potency score (higher = more potent) was -1.84.

The sequence ACTGCTTTGGCTGCTTGGGTGG yielded a sensor-assay potency score (higher = more potent) of -1.37.

Sequence TAGCGCTGATCGCCCAGCCCCA yielded a sensor-assay potency score (higher = more potent) of -1.62.

Regarding ATGTGGGCAATGCCAGACCCGT, the sensor-assay potency score (higher = more potent) is -2.11.

For TGTGTAGCGCTGATCGCCCAGC, the sensor-assay potency score (higher = more potent) is -1.16.

On to TGCACTGGCACTTCCTAGGGAG, for which the sensor-assay potency score (higher = more potent) was -0.377.

With TGCTTTGGCTGCTTGGGTGGTA, the sensor-assay potency score (higher = more potent) was -0.379.

In a further test the target is GPIHBP1. The test is described as above. To be noted: shRNA.
Consider TTGTGCAGGTCTGGCCATGTGA, for which the sensor-assay potency score (higher = more potent) was -0.97.

On to ATGTGAGCAGTTCTGCGTCAGG, for which the sensor-assay potency score (higher = more potent) is -1.72.

As to TTCCTCTTCCTCCTGCTGTGTC, the sensor-assay potency score (higher = more potent) was -0.491.

Sequence TCGTCGTAGTCATCTGGCCCGT had a sensor-assay potency score (higher = more potent) of -1.29.

The sequence TTCAACCTCATCCTCATCTTCC came in with a sensor-assay potency score (higher = more potent) of -0.334.

In turn, ATCCTCATCTTCCTCGTCGTAG returned a sensor-assay potency score (higher = more potent) of -0.474.

In turn, ATGAGGGTTGTGCAGGTCTGGC yielded a sensor-assay potency score (higher = more potent) of -1.69.

Take TTGCACAGGCTGGACTGGCAGC: the sensor-assay potency score (higher = more potent) was -1.25.

The sequence TCATCTTCCTCGTCGTAGTCAT displayed a sensor-assay potency score (higher = more potent) of -0.418.

In turn, TTCTGCGTCAGGTTGCAGCGCT displayed a sensor-assay potency score (higher = more potent) of -0.795.

Take TTCCTCGTCGTAGTCATCTGGC: the sensor-assay potency score (higher = more potent) was -0.201.
